Common to all, as to assay: DAPPL (digital affinity profiling via proximity ligation, sequencing); 10 mM Tris-HCl pH 7.5, 50 mM NaCl, 1 mM DTT, 4% glycerol, room temperature, 30 min; GST-TFs on glutathione beads, 16-mer random dsDNA library, 0.1% formaldehyde crosslink after washing; high values mean tight binding
One assay deals with T1, FEV (Homo sapiens, UniProt Q99581 1-238).
T1 sequence: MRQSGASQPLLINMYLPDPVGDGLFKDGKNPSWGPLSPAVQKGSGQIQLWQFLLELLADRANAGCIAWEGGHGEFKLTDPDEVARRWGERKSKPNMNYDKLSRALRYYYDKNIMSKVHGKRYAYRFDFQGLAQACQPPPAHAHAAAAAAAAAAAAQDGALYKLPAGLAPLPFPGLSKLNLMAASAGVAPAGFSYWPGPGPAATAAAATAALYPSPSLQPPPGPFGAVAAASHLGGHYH
Particulars: protein: recombinant; tags: N-terminal GST; dsDNA, one strand shown. A digest of the protocol:
(§1)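 Beads coated with glutathione captured GST-fused human transcription factors that had been expressed in yeast, and the factors were then given DNA barcodes and pooled with a tag-only sample. The pools were incubated with 200 nmole of a random double-stranded 16-mer DNA library in Tris/NaCl/DTT/glycerol buffer for 30 min at room temperature, washed, crosslinked with 0.1% formaldehyde and proximity-ligated with BsaI/T4 ligase at 37 °C for 1 h. PCR amplification and Illumina NextSeq500 sequencing came last. Binding signal is each hexamer's read frequency for a factor divided by its frequency for the tag-only sample.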

In a further assay the target is ETV5 (Homo sapiens, UniProt P41161 1-510). Particulars: protein: recombinant; tags: N-terminal GST; dsDNA, one strand shown. In a few lines: as §1
Another assay deals with HSF1 (Homo sapiens, UniProt Q00613 1-529). Conditions: protein: recombinant; tags: N-terminal GST; chain copies: 3; dsDNA, one strand shown. In a few lines: as §1
A further assay deals with T2, SPIC (Homo sapiens, UniProt Q8N5J4 1-248).
T2 sequence: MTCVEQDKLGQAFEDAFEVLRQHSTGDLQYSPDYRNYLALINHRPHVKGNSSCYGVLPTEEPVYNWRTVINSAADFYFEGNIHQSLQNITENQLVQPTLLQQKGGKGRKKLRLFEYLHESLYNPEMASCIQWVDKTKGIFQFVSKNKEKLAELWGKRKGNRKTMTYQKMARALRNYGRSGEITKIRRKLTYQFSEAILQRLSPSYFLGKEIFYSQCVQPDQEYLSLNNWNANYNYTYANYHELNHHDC
Conditions: protein: recombinant; tags: N-terminal GST; dsDNA, one strand shown. In a few lines: as §1

Another assay concerns the target ELF4 (Homo sapiens, UniProt Q99607 1-663). Conditions: protein: recombinant; tags: N-terminal GST; dsDNA, one strand shown. A digest of the protocol:
as §1

The target of the next assay is T3, ELK4 (Homo sapiens, UniProt P28324-2 1-405).
T3 sequence: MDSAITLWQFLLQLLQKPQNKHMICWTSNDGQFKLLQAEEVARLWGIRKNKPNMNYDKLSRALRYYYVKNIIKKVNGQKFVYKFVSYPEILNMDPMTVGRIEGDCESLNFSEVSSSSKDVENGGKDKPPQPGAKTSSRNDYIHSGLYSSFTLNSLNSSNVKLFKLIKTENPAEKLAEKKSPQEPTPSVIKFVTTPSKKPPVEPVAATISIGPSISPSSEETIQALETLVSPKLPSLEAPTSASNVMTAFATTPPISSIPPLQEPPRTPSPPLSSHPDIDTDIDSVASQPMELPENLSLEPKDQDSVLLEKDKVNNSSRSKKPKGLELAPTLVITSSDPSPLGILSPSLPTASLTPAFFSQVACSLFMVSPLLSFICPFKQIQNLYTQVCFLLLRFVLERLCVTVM
Conditions: protein: recombinant; tags: N-terminal GST; dsDNA, one strand shown. A digest of the protocol:
as §1

In another assay the target is T4, ETV2 (Homo sapiens, UniProt O00321 1-342).
T4 sequence: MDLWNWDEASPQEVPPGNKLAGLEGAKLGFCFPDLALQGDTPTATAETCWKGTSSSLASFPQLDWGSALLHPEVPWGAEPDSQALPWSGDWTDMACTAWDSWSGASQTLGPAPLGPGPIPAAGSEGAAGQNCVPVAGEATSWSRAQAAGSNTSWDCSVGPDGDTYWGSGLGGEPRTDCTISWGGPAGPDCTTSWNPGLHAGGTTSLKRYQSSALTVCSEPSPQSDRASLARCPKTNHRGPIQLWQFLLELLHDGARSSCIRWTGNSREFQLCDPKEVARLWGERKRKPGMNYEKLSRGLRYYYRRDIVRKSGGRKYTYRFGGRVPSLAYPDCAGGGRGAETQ
Particulars: protein: recombinant; tags: N-terminal GST; dsDNA, one strand shown. A digest of the protocol:
as §1

The target in another assay is T5, ELF3 (Homo sapiens, UniProt P78545 1-371).
T5 sequence: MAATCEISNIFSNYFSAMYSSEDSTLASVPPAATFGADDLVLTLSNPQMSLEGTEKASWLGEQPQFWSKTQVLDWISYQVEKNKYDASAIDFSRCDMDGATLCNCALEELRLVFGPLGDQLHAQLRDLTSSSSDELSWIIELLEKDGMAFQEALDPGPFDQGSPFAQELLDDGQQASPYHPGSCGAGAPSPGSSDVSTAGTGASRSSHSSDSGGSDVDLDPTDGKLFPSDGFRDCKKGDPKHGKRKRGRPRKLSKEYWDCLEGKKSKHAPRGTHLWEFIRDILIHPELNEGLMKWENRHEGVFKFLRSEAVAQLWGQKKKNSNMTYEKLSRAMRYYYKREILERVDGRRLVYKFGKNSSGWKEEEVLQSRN
Particulars: protein: recombinant; tags: N-terminal GST; dsDNA, one strand shown. A digest of the protocol: as §1

In the next assay the target is CRX (Homo sapiens, UniProt O43186 1-299). Conditions: protein: recombinant; tags: N-terminal GST; dsDNA, one strand shown. A digest of the protocol:
as §1

In a further assay the target is ETV1 (Homo sapiens, UniProt P50549 1-477). Conditions: protein: recombinant; tags: N-terminal GST; dsDNA, one strand shown. In a few lines: as §1
The next assay addresses T6, ERF (Homo sapiens, UniProt P50548 1-548).
T6 sequence: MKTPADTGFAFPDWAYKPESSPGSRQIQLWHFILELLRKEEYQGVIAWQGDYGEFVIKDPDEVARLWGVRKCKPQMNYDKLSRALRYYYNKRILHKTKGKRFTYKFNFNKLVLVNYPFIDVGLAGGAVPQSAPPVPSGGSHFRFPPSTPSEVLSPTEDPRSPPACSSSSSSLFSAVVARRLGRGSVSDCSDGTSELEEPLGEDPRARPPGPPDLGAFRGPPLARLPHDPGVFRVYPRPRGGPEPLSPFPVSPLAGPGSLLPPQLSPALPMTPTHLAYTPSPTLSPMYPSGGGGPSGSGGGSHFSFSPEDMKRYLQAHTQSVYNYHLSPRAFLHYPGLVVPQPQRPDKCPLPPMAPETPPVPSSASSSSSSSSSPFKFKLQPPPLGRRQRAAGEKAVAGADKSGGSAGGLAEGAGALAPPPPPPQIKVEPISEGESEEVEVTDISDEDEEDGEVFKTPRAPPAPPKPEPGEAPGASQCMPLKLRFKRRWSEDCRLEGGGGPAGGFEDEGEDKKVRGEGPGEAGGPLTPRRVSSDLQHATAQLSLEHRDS
Particulars: protein: recombinant; tags: N-terminal GST; dsDNA, one strand shown. A digest of the protocol:
as §1

For another assay, the target named is T7, ETV3L (Homo sapiens, UniProt Q6ZN32 1-361).
T7 sequence: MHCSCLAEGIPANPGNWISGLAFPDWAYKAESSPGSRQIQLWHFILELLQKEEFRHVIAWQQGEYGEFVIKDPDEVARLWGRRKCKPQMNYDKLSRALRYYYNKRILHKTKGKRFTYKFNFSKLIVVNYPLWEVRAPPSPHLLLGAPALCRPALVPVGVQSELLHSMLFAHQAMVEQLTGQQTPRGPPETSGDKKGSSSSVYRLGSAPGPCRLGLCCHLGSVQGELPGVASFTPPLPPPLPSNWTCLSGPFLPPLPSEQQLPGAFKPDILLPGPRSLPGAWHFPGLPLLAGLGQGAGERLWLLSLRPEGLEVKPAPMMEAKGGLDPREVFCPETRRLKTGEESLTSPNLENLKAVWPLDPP
Conditions: protein: recombinant; tags: N-terminal GST; dsDNA, one strand shown. In a few lines:
as §1

The target in another assay is T8, ETS2 (Homo sapiens, UniProt P15036 1-469).
T8 sequence: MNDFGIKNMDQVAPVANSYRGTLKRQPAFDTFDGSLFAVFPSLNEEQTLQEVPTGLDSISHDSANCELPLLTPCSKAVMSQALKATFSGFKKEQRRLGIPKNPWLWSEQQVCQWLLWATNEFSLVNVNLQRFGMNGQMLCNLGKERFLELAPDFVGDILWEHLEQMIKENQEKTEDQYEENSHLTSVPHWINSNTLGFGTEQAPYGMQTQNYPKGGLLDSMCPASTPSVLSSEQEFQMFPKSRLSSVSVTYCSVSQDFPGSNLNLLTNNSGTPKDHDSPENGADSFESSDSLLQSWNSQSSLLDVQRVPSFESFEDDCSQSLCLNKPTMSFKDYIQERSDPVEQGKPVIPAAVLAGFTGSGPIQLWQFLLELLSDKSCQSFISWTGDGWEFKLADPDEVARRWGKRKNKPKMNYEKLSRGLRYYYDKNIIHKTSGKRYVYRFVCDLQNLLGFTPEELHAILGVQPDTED
Conditions: protein: recombinant; tags: N-terminal GST; dsDNA, one strand shown. A digest of the protocol: as §1

A further assay concerns the target T9, SPDEF (Homo sapiens, UniProt O95238 1-335).
T9 sequence: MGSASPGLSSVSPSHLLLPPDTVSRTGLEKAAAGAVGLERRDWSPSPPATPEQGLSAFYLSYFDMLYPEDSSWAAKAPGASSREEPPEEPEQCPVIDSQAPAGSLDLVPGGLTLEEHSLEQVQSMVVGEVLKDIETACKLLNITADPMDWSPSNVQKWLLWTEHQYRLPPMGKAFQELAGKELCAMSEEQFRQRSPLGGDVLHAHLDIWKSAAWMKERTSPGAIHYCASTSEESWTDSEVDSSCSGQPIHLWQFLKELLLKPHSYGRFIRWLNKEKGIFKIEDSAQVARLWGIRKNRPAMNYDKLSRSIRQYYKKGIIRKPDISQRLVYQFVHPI
Conditions: protein: recombinant; tags: N-terminal GST; dsDNA, one strand shown. In a few lines:
as §1

Another assay addresses T10, ETV7 (Homo sapiens, UniProt Q9Y603 1-341).
T10 sequence: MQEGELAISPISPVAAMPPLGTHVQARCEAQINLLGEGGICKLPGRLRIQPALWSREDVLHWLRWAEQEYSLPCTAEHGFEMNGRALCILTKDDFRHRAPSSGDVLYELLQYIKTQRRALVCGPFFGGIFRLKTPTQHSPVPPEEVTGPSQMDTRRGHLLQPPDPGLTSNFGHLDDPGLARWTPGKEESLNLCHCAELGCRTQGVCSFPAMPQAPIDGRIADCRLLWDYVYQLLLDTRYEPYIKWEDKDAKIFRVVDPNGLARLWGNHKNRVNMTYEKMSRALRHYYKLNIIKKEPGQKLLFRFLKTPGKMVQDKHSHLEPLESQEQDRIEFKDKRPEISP
Particulars: protein: recombinant; tags: N-terminal GST; dsDNA, one strand shown. In a few lines: as §1

In a further assay the target is T11, ELF5 (Homo sapiens, UniProt Q9UKW6-2 1-255).
T11 sequence: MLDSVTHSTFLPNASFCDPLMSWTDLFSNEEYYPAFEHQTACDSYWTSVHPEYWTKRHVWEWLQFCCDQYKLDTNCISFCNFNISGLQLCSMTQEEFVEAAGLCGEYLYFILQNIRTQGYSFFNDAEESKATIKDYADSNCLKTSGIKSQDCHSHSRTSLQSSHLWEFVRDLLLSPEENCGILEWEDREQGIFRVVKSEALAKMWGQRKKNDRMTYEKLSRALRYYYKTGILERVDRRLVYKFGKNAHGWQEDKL
Particulars: protein: recombinant; tags: N-terminal GST; dsDNA, one strand shown. A digest of the protocol: as §1

Another assay deals with T12, ETV3 (Homo sapiens, UniProt P41162-2 1-143).
T12 sequence: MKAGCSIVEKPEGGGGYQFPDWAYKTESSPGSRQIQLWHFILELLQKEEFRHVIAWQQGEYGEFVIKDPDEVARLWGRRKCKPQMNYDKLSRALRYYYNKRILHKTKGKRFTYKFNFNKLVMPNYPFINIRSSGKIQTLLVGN
Conditions: protein: recombinant; tags: N-terminal GST; dsDNA, one strand shown. A digest of the protocol: as §1

A further assay has as its target ETV6 (Homo sapiens, UniProt P41212 1-452). Conditions: protein: recombinant; tags: N-terminal GST; dsDNA, one strand shown. In a few lines:
as §1

Drawing on PMC7862700, “An all-to-all approach to the identification of sequence-specific readers for epigenetic DNA modifications on cytosine”, this text covers binding signal for one sequence.

Chain of ETV5 (P41161 whole entry): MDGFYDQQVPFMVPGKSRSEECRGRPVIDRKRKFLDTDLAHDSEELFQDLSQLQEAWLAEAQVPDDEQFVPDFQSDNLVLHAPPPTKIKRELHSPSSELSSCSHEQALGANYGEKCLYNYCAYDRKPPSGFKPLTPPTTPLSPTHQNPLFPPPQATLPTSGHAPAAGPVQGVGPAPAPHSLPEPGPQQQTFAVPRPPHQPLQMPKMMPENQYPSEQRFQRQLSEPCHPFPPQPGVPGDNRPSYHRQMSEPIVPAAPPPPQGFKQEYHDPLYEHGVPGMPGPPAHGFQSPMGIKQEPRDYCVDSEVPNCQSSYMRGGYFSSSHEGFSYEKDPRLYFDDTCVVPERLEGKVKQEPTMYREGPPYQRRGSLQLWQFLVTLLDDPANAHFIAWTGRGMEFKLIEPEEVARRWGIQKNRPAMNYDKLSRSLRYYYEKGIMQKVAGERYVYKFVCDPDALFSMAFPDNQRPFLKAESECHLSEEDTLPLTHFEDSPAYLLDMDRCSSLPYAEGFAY
Chain of CRX (O43186 whole entry): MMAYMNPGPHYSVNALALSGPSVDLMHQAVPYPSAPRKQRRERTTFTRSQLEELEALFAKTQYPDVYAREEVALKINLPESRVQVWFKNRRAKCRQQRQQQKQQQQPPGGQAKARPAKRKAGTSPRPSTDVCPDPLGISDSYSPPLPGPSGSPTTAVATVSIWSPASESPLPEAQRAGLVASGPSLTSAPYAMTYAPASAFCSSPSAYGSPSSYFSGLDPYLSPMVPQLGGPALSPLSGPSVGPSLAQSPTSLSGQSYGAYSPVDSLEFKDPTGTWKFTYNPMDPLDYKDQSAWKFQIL
Chain of HSF1 (Q00613 whole entry): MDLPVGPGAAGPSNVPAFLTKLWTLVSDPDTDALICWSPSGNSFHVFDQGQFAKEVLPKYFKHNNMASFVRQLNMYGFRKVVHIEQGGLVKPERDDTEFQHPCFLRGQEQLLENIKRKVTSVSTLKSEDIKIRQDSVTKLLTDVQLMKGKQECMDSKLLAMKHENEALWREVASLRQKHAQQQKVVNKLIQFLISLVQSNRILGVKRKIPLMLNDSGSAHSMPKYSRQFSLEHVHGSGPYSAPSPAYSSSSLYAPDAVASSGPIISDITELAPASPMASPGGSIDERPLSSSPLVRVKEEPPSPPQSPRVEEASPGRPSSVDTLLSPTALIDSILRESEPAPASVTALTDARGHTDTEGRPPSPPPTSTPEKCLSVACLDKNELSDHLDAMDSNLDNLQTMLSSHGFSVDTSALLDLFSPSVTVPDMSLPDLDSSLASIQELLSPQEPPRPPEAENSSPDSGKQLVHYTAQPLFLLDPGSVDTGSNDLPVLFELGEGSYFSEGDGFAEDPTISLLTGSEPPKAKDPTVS
Chain of ETV1 (P50549 whole entry): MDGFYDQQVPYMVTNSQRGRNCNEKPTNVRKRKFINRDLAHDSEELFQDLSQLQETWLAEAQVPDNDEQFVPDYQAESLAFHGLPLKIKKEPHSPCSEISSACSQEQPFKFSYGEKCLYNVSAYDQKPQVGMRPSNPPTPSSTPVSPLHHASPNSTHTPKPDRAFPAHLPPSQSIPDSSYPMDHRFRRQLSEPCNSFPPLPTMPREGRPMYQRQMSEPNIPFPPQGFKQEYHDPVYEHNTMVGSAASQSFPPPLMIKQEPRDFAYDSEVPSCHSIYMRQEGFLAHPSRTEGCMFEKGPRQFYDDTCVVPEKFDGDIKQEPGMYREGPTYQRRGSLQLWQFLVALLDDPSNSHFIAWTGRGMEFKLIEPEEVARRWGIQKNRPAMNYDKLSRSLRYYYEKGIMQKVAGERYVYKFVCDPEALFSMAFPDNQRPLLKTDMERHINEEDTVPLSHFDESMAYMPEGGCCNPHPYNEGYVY
Chain of ETV6 (P41212 whole entry): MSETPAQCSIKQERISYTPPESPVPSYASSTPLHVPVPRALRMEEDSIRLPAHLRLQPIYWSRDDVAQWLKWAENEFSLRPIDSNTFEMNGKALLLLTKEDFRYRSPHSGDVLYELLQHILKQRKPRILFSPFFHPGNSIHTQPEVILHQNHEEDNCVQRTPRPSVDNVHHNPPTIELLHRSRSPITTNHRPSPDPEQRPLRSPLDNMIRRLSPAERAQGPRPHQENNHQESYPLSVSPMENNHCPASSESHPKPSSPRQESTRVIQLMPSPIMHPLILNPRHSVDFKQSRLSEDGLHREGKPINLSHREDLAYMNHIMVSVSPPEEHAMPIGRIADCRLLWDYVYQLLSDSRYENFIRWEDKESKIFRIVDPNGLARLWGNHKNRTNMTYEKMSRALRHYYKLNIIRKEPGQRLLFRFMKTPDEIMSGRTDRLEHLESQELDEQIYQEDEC
Chain of ELF4 (Q99607 whole entry): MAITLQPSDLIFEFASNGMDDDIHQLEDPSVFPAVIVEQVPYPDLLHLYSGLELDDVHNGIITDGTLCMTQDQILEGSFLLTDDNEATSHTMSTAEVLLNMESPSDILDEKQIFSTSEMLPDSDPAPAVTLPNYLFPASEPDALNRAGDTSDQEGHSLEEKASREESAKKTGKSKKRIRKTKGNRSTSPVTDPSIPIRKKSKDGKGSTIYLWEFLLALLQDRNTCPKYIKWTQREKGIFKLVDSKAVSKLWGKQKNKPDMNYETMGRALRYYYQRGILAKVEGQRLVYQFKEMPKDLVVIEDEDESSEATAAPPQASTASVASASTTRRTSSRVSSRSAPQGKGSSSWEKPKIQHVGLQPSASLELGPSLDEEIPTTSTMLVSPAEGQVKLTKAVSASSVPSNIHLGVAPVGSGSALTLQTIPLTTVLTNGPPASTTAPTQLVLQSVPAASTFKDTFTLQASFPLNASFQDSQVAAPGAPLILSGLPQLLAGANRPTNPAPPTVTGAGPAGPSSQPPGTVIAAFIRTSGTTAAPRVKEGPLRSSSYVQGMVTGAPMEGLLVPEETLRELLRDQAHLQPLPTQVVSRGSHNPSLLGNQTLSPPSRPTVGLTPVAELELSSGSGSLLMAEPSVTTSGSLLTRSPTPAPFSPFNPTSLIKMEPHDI

For TAGCTT, the binding signal was 1.2 fold enrichment (6-mer frequency, TF over GST control) in the assay with FEV; 1.31 fold enrichment (6-mer frequency, TF over GST control) in the assay with ETV5; 1.4 fold enrichment (6-mer frequency, TF over GST control) in the assay with HSF1; 1.28 fold enrichment (6-mer frequency, TF over GST control) with SPIC; 1.1 fold enrichment (6-mer frequency, TF over GST control) with ELF4; 1.21 fold enrichment (6-mer frequency, TF over GST control) with ELK4. The binding signal was 1.15 fold enrichment (6-mer frequency, TF over GST control) with ETV2; 1.33 fold enrichment (6-mer frequency, TF over GST control) with ELF3; 1.83 fold enrichment (6-mer frequency, TF over GST control) with CRX; 1.2 fold enrichment (6-mer frequency, TF over GST control) with ETV1; 1.29 fold enrichment (6-mer frequency, TF over GST control) with ERF; 1.24 fold enrichment (6-mer frequency, TF over GST control) in the assay with ETV3L. The binding signal with ETS2 was 1.29 fold enrichment (6-mer frequency, TF over GST control); in the assay with SPDEF, 1.08 fold enrichment (6-mer frequency, TF over GST control); in the assay with ETV7, 1.16 fold enrichment (6-mer frequency, TF over GST control); with ELF5 it was 1.22 fold enrichment (6-mer frequency, TF over GST control); with ETV3 it was 1.16 fold enrichment (6-mer frequency, TF over GST control); in the assay with ETV6, 1.28 fold enrichment (6-mer frequency, TF over GST control).
